Rango dissoc inh: prevents RanGTP from dissociating the Rango-importin beta complex; AID 540253; Potency, µM (series often up to 46.1 µM); O95149+P62826; 0.071% of 340,000 active; Biochemical FRET Rango-importin beta, RanGTP-induced dissociation; calls by dose curve; further: nearly all actives have a fitted effect of over 45% in size
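Rango/importin beta premix (0.1/0.25 uM final), PBS + 1 mM DTT + 0.02% Tween-20 + 0.1% BSA; cpd 5 min RT; FRET pre-read; + RanGTP-RCC1 (0.6 uM Ran, 2 mM GTP, 0.2 uM RCC1); 45 min RT; FRET post-read, ex 430, em 486/530 nm.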
ASM inhibitor: human S-ASM enzyme inhibition. placental ASM, HMU-PC fluorogenic substrate, 60 min. AID 504937. Potency, µM (top dose mostly 57.5 µM), hits mostly inhibitors. 0.006% of 340,000 active. P17405
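Fluorogenic HMU-PC substrate (9 uM final) is turned over by placental ASM in 60 min at 37 C after a 10 min compound preincubation. Reaction ended by alkaline stop (pH 10), with fluorescence read at 386/447 nm.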
Rango complex inh: inhibitors of Rango-importin beta complex formation; 0.031% of 340,000 active; AID 540263; Potency, µM (series often up to 92.2 µM); Q14974; Rango CFP/YFP FRET sensor + importin beta, 45 min; calls by dose curve; further: nearly all actives have a fitted effect of over 15% in size
Target sequence (Q14974 whole entry, looked up): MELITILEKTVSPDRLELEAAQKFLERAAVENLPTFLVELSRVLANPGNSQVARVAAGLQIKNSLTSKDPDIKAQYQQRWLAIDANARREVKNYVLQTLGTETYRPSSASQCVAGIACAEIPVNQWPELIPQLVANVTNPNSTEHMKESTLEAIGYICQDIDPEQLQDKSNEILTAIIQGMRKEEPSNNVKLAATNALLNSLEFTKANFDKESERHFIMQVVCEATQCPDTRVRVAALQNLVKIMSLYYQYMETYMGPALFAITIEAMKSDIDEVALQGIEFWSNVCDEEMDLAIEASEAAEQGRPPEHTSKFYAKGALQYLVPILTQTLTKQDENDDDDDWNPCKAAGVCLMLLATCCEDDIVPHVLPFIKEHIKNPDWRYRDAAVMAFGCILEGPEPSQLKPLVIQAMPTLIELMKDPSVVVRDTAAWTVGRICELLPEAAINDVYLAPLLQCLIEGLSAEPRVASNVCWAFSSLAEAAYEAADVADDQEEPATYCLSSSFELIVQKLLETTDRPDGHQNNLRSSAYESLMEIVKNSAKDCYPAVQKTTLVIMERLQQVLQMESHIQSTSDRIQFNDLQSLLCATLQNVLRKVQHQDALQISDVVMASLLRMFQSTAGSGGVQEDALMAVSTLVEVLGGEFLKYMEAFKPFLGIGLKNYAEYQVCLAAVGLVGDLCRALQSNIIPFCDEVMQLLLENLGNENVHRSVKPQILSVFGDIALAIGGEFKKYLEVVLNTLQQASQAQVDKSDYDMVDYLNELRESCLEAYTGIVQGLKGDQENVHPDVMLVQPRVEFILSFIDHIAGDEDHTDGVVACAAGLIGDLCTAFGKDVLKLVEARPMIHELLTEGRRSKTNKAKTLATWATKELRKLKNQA
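FRET biosensor Rango (snurportin 1 IBB between N-terminal EYFP and C-terminal Cerulean), 50 nM in PBS/1 mM DTT/0.02% Tween-20/0.1% BSA, preincubated 5 min RT with compound; 0.125 microM importin beta added, 45 min RT, CFP/YFP FRET ratio read.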
Abeta rescue: restores growth of yeast expressing A-beta42 peptide | 0.063% of 410,000 active | yeast expressing A-beta42, growth rescue, OD600, 48 h; response scale: 0% DMSO, 100% iron-clioquinol control | Potency, µM (doses to about 46.1 µM), usual class: activators | AID 1347071; further: nearly all actives have a fitted effect of over 55% in size
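Growth rescue measured by 600 nm absorbance after 48 h yeast culture at 30 C with compound. Values normalized between DMSO and an equimolar ferric chloride plus clioquinol control.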
aSyn rescue: rescues yeast growth from alpha-synuclein toxicity | AID 652106 | Yeast expressing alpha-synuclein, growth rescue, BacTiter-Glo, 24 h | Potency, µM (highest dose often 46.1 µM), actives largely listed as activators | 0.14% of 370,000 active; further: nearly all actives have a fitted effect of over 65% in size
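Screening used galactose-induced yeast with toxic alpha-synuclein levels, exposed to compound for 24 hr at 30 deg C. Cell growth, read with BacTiter-Glo luminescence, gave the measured signal.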
TDP-43 yeast inh: rescues yeast growth from TDP-43 toxicity; Potency, µM (doses to about 46.1 µM), actives largely listed as activators; TDP-43 expressing yeast growth rescue, BacTiter-Glo, 24 h; 1.8% of 410,000 active; further: nearly all actives have a fitted effect of over 50% in size
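Yeast expressing TDP-43 (pregrown in raffinose, seeded at OD600=0.02 in galactose medium) exposed to compounds 24 hr at 30 deg C. Growth read by BacTiter-Glo luminescence; rescue of toxicity appears as increased signal.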
Numbers stand for hits; [ ] = another dose, or the depositor's remark. Sampled rows, rich in hits. Any-hit rate of the full collection: about 2%. Unless noted, the call rests on the fitted dose curve; in most records, active means well fitted curve in the direction sought with a large enough effect; inconclusive means small, poorly fitted or top-dose-only effect, or another doubt; inactive means no such curve, though single readings can be large; an effect the other way counts as inactive or inconclusive.

How did O=C(O)c1ccccc1N=Nc1ccc(O)cc1 do in these assays?
Rango dissoc inh: inactive; ASM inhibitor: inactive; Rango complex inh: inactive; Abeta rescue: inactive; aSyn rescue: inactive; TDP-43 yeast inh: inactive

How did Clc1ccc(OCc2nn3c(C4CCCCC4)nnc3s2)cc1 do in these assays?
Rango dissoc inh: inactive; ASM inhibitor: inactive; Rango complex inh: inactive; Abeta rescue: inactive; aSyn rescue: inactive; TDP-43 yeast inh: 20µM

How did COc1cc(-c2cc(=O)c3c(O)c(OC)c(OC)c(OC)c3o2)cc(OC)c1OC do in these assays?
Rango dissoc inh: inconclusive; ASM inhibitor: inactive; Rango complex inh: inactive; Abeta rescue: inactive; aSyn rescue: 25.1µM; TDP-43 yeast inh: inactive

What do the screens show for `O=C(CCSCc1ccccc1Cl)N1CCN(c2ccc(F)cc2)CC1`?
Abeta rescue: inactive; TDP-43 yeast inh: 15.8µM

How did COc1ccc(CCNC(=O)C(=O)Nc2ccc(C)cc2)cc1OC do in these assays?
Abeta rescue: inactive; aSyn rescue: inconclusive; TDP-43 yeast inh: inactive

How did c1ccc(C[n+]2csc3ccccc32)cc1 do in these assays?
Rango dissoc inh: inactive; ASM inhibitor: inactive; Rango complex inh: inactive; Abeta rescue: inactive; aSyn rescue: inactive; TDP-43 yeast inh: inconclusive

Results for COc1cccc(NC(=S)NC(=O)c2cncc(Br)c2)c1 ?
Rango dissoc inh: inactive; ASM inhibitor: inactive; Rango complex inh: inactive; Abeta rescue: inconclusive; aSyn rescue: inactive; TDP-43 yeast inh: 13µM

Results for COc1ccc(-c2ccccc2)cc1NC(=O)C1(C)CCN1C(=O)C(C)C (stereo not given) ?
Abeta rescue: inactive; aSyn rescue: inactive; TDP-43 yeast inh: 35.5µM

What do the screens show for `COc1ccc(OC)c(C2=CC(=O)C[C@H](c3ccc(F)cc3)C2)c1`?
Abeta rescue: inactive; aSyn rescue: inactive; TDP-43 yeast inh: inconclusive

Results for O=C(C1COc2ccccc2O1)N1CCN(c2nc3ccc(F)cc3s2)CC1 (stereo not given) ?
Abeta rescue: inconclusive; TDP-43 yeast inh: 20µM

What do the screens show for `Cc1ccc(S(=O)(=O)c2nnn3c2nc(NC(C)c2ccccc2)c2sccc23)cc1` (stereo not given)?
Abeta rescue: inactive; TDP-43 yeast inh: inactive

How did O=C(N/N=C/c1cccc(Oc2ccccc2)c1)c1cc[n+]([O-])cc1 do in these assays?
Rango dissoc inh: inactive; ASM inhibitor: inactive; Rango complex inh: inactive; Abeta rescue: inactive; aSyn rescue: inactive; TDP-43 yeast inh: inactive[0.397 µM]

How did COCc1cc(C)nc2sc3c(c12)NC(c1ccccc1C(=O)O)N(c1cccc(C(F)(F)F)c1)C3=O (stereo not given) do in these assays?
Abeta rescue: inactive; TDP-43 yeast inh: inactive

How did Cc1ccc(NC(=O)c2ccc(CN3CC(=O)N4CCCCC4C3=O)cc2)cc1 (stereo not given) do in these assays?
Abeta rescue: inactive; TDP-43 yeast inh: inactive

Results for COc1cccc(-c2cn3ncsc3n2)c1 ?
Abeta rescue: inactive; TDP-43 yeast inh: inactive

What do the screens show for `COC(=O)c1ccc(NC(=O)C(=O)NCCc2sc(-c3cccc(F)c3)nc2C)cc1`?
Abeta rescue: inactive; TDP-43 yeast inh: inactive

What do the screens show for `O=C(Nc1ccc2c(c1)OCCO2)C(c1ccccc1F)n1c(=O)c(-c2cc3ccccc3[nH]2)nc2ccccc21` (stereo not given)?
Abeta rescue: inactive; aSyn rescue: inactive; TDP-43 yeast inh: inactive

How did CCOC(=O)C1(C(N)=O)OC1(c1ccc(Cl)cc1)c1ccccc1Cl (stereo not given) do in these assays?
Rango dissoc inh: inactive; ASM inhibitor: inactive; Rango complex inh: inactive; Abeta rescue: inactive; aSyn rescue: inactive; TDP-43 yeast inh: inactive

How did Cc1ccccc1-c1nc(CS(=O)(=O)CC(=O)N2CCN(c3ccccc3)CC2)c(C)o1 do in these assays?
Abeta rescue: inactive; TDP-43 yeast inh: 12.6µM

What do the screens show for `CCOc1cc(S(=O)(=O)NCc2ccc3c(c2)OCO3)c(C)cc1C`?
Rango dissoc inh: inactive; ASM inhibitor: inactive; Rango complex inh: inactive; Abeta rescue: inactive; aSyn rescue: inactive; TDP-43 yeast inh: inactive

What do the screens show for `CC(C#N)Sc1ncnc2sc3c(c12)CCC3` (stereo not given)?
Rango dissoc inh: inactive; ASM inhibitor: inactive; Rango complex inh: inactive; Abeta rescue: inactive; aSyn rescue: inactive; TDP-43 yeast inh: inactive

What do the screens show for `CCOC(=O)C1CCCc2c1[nH]c1ccc(Cl)cc21` (stereo not given)?
Rango dissoc inh: inactive; ASM inhibitor: inactive; Rango complex inh: inconclusive; Abeta rescue: inconclusive; aSyn rescue: inactive; TDP-43 yeast inh: 13µM

Results for O=C(Nc1nc(-c2ccccc2)cs1)c1cccs1 ?
Rango dissoc inh: inactive; ASM inhibitor: inactive; Rango complex inh: inactive; Abeta rescue: inactive; aSyn rescue: inactive; TDP-43 yeast inh: 13µM

Results for COc1ccc(Cl)cc1NC(=O)c1c(-c2ccccc2)noc1C ?
Rango dissoc inh: inactive; ASM inhibitor: inactive; Rango complex inh: inactive; Abeta rescue: inactive; aSyn rescue: inactive; TDP-43 yeast inh: inactive

Results for Cc1ccc(/C(N)=N/OC(=O)c2ccc3ccccc3c2)cc1 ?
Rango dissoc inh: inactive; ASM inhibitor: inactive; Rango complex inh: inactive; Abeta rescue: inactive; aSyn rescue: inactive; TDP-43 yeast inh: 1.3µM

Results for COc1cccc(Nc2nnc(SCC3CCCCO3)s2)c1 (stereo not given) ?
Rango dissoc inh: inactive; ASM inhibitor: inactive; Rango complex inh: inactive; Abeta rescue: inactive; aSyn rescue: inactive; TDP-43 yeast inh: 10µM

What do the screens show for `Cc1ccc(C)c(Nc2nc3c(S(=O)(=O)c4ccc(Br)cc4)nnn3c3ccsc23)c1`?
Abeta rescue: inactive; TDP-43 yeast inh: inactive

How did CC(=O)Nc1ccc(Nc2ncnc3sc4c(c23)CCCC4)cc1 do in these assays?
Abeta rescue: inactive; aSyn rescue: inactive; TDP-43 yeast inh: inconclusive

Results for O=C(COC(=O)c1ccc2c(c1[N+](=O)[O-])C(=O)c1ccccc1C2=O)NC1CC1 ?
Rango dissoc inh: inactive; ASM inhibitor: inactive; Rango complex inh: inactive; Abeta rescue: inactive; aSyn rescue: inactive; TDP-43 yeast inh: 3.5µM

What do the screens show for `Fc1ccc2nc(Nc3ccccc3)sc2c1`?
Rango dissoc inh: inactive; ASM inhibitor: inactive; Rango complex inh: inactive; Abeta rescue: inconclusive; aSyn rescue: inactive; TDP-43 yeast inh: 16µM

How did c1ccc(-c2csc(Nc3ccc4c(c3)OCO4)n2)cc1 do in these assays?
Abeta rescue: inactive; aSyn rescue: inactive; TDP-43 yeast inh: 14µM

What do the screens show for `Cc1ccc(C)c(C(=O)COC(=O)c2n[nH]c3ccccc23)c1`?
Rango dissoc inh: inactive; ASM inhibitor: inactive; Rango complex inh: inactive; Abeta rescue: inactive; aSyn rescue: inconclusive; TDP-43 yeast inh: 20µM
